Source: PubChem (National Center for Advancing Translational Sciences (NCATS))
ALDH1A1 inh: qHTS Assay for Inhibitors of Aldehyde Dehydrogenase 1 (ALDH1A1) | Aldehyde dehydrogenase 1A1 (Homo sapiens), P00352 | Purified ALDH1A1, NADH fluorescence, propionaldehyde substrate | Potency, µM (top dose mostly 75.3 µM), without a hit: at the top dose activity, negative = inhibition, hits mostly inhibitors | actives 7.3% (n = 220,000) | AID 1030, 2008;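 also: potency is read from the fitted curve at half-maximal effect; plate controls were no enzyme wells and a reference inhibitor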
Target sequence (P00352 whole entry, looked up): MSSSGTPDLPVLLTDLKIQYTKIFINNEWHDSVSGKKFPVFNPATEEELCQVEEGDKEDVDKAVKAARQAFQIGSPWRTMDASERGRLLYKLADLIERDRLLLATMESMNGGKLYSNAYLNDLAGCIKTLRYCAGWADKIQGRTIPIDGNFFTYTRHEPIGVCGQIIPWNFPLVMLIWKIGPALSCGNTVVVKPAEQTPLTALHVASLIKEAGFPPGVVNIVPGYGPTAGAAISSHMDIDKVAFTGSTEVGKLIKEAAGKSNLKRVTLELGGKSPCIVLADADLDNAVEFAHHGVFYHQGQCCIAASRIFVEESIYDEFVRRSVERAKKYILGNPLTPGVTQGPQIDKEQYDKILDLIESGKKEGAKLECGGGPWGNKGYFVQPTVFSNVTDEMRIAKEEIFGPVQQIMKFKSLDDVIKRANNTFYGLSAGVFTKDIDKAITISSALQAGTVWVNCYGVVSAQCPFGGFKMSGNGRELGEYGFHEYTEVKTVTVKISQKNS
PNC assembly inh: High Content Assay for Compounds that inhibit the Assembly of the Perinucleolar Compartment; PC3M PTB-GFP, PNC prevalence imaging, 16 h; active compounds read low; actives 3.1% (n = 140,000); activity change (PNC), negative = inhibition, % at 10 µM;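 active = readout at or below -70, meaning at least 70% loss of cells showing the perinucleolar compartment, a nuclear body marking cancer cells; inconclusive = readout between -30 and a set limit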;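 also: plate controls were DMSO wells for no effect and camptothecin positive control wells for full effect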
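Compounds are pinned in duplicate onto adhered PC3M cells stably expressing GFP-tagged PTB and incubated 16 h at 37 C. Cells are then fixed, nuclei stained with Hoechst, and PNC-positive cells counted.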
HPGD inh: qHTS Assay for Inhibitors of HPGD (15-Hydroxyprostaglandin Dehydrogenase). AID 894, 2007. actives 4.3% (n = 150,000). purified HPGD, NADH fluorescence kinetic, PGE2 substrate. Potency, µM, without a hit: top-dose activity change, negative = inhibition, most hits filed as inhibitors; also: potency is read from the fitted curve at half-maximal effect
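20 nM HPGD preincubated 15 min at room temperature with compound in 50 mM Tris-HCl pH 8, 0.01% Tween 20. Started with 1 mM NAD+ and 30 uM prostaglandin E2; NADH fluorescence (360/450 nm) read 5 times over 30-s intervals, last minus first.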
Numbers without * were called inactive; [ ] = dose if it differs, or a comment. Rows were chosen to be rich in hits. Some 11% of all compounds tested hit in one or more screens of this group. Unless noted, calls follow the shape of the dose curve; as a rule, active = well fitted inhibition curve with a large enough effect (not every such curve was filed as active); inconclusive = small, poorly fitted or top-dose-only effect, or another doubt; inactive = no such curve, though single readings can be large or run the other way. Unless noted, % is scaled to controls: 0 for no effect and ±100 for the full control effect.

How did O=C(CSCc1ccccc1)N1CCN(C(=O)c2ccco2)CC1 do in these assays?
ALDH1A1 inh: inconclusive; PNC assembly inh: -100.0*; HPGD inh: -20.4%

Results for COCCn1cnnc1SCC(=O)Nc1sccc1C(N)=O ?
ALDH1A1 inh: 3.0%

How did O=C(Cc1cccc2ccccc12)OCn1nnc2ccccc2c1=O do in these assays?
ALDH1A1 inh: -3.5%; PNC assembly inh: -2.0; HPGD inh: -15.9%

What do the screens show for `Cc1cc(C)cc(N(C(=O)c2csnn2)C(C(=O)NC(C)(C)C)c2cccnc2)c1` (stereo unspecified)?
ALDH1A1 inh: 9.6%

How did Cc1ccc(-n2nc(C)c(NC(=O)CCl)c2C)cc1 do in these assays?
ALDH1A1 inh: inconclusive; PNC assembly inh: -19.8; HPGD inh: 0.1%

Results for CNC(=O)[C@H]1O[C@@H](n2cnc3c(NCc4cccc(I)c4)nc(Cl)nc32)[C@H](O)[C@@H]1O ?
ALDH1A1 inh: -10.0%

Results for COc1ccc(NC(=O)CSc2nc3c(c(=O)n2-c2ccc(C)cc2)SCC3)c(OC)c1 ?
ALDH1A1 inh: inconclusive; PNC assembly inh: 2.1; HPGD inh: inconclusive

What do the screens show for `Cc1nnc(NC(=O)CSc2ccc(-c3ccc(Cl)cc3)nn2)s1`?
ALDH1A1 inh: 6.4%

What do the screens show for `CC(C)NC(=O)/C(=C/c1cn(-c2ccccc2)nc1-c1cccc([N+](=O)[O-])c1)NC(=O)c1ccccc1`?
ALDH1A1 inh: 14.1µM*; PNC assembly inh: inconclusive; HPGD inh: -5.2%

What do the screens show for `CC1=C(C)/C(=N/OC(=O)c2cccc([N+](=O)[O-])c2)C=CC1=O`?
ALDH1A1 inh: inconclusive; PNC assembly inh: inconclusive; HPGD inh: -13.2%

What do the screens show for `Cn1c(SCC(=O)c2ccc(F)cc2)nnc1-c1ccccc1N`?
ALDH1A1 inh: -8.8%; PNC assembly inh: 8.7; HPGD inh: -13.8%

Results for Cc1ccccc1CNC(=O)Cc1cccs1 ?
ALDH1A1 inh: 4.6%

What do the screens show for `O=C(CSc1nc(-c2ccccc2)cs1)N1CCN(C(=O)c2ccco2)CC1`?
ALDH1A1 inh: inconclusive; PNC assembly inh: inconclusive; HPGD inh: -11.7%

How did O=C(OCCN1C(=O)c2ccccc2C1=O)c1ccc(S(=O)(=O)N2CCCCCC2)cc1 do in these assays?
ALDH1A1 inh: -3.4%; PNC assembly inh: -3.5; HPGD inh: -8.1%

Results for CCN(CC)CCN1C(=O)C(O)=C(C(C)=O)C1c1ccc(OC)c(OC)c1 (stereo unspecified) ?
ALDH1A1 inh: 17.8µM*; PNC assembly inh: 31.7; HPGD inh: -17.9%

What do the screens show for `Cc1ccc(NS(=O)(=O)c2ccc(OCC(=O)NCc3ccco3)cc2)cc1`?
ALDH1A1 inh: -10.6%; PNC assembly inh: 25.4; HPGD inh: 1.4%

Results for CC(=O)N1CCN(C2=NC(=O)C(=C3CCCCC3)S2)CC1 ?
ALDH1A1 inh: 12.6µM*; PNC assembly inh: -100.0*; HPGD inh: -8.9%

Results for CCN1CCN(CC(=O)c2cc(Cl)ccc2Cl)CC1 ?
ALDH1A1 inh: 14.1µM*

Results for COc1ccc(C(=O)c2cnc3ccccc3c2-c2ccccc2)cc1 ?
ALDH1A1 inh: 1.41µM*; PNC assembly inh: 72.3; HPGD inh: inconclusive

What do the screens show for `CCCCC(c1nnnn1CCOC)N1CCN(CC)CC1` (stereo unspecified)?
ALDH1A1 inh: 0.9%; PNC assembly inh: -100.0*; HPGD inh: -8.1%

How did CCOCCn1c(SCc2ccc(F)cc2)nc2c1c(=O)[nH]c(=O)n2C do in these assays?
ALDH1A1 inh: -1.6%; PNC assembly inh: 14.6; HPGD inh: -7.5%

How did CCOC(=O)CC(NC(=O)Cc1ccc(F)cc1)c1ccccc1Cl (stereo unspecified) do in these assays?
ALDH1A1 inh: 3.0%; PNC assembly inh: 54.8; HPGD inh: -2.3%

How did CCc1nnc(NC(=O)CSc2nc3cc(OC)c(OC)cc3cc2C)s1 do in these assays?
ALDH1A1 inh: -2.0%

Results for Cc1c(Cc2ccccc2)sc(NC(=O)C(C)(C)C)c1C(N)=O ?
ALDH1A1 inh: 8.91µM*

Results for CN1CCN(c2ccc([N+](=O)[O-])cc2/C=N/NC(=O)c2cccc([N+](=O)[O-])c2)CC1 ?
ALDH1A1 inh: 20µM*; PNC assembly inh: -1.4; HPGD inh: -16.6%

How did CCOc1ccccc1Nc1nc(-c2sc(NC(=O)c3cccc(Cl)c3)nc2C)cs1 do in these assays?
ALDH1A1 inh: inconclusive; PNC assembly inh: -6.8; HPGD inh: -12.9%

Results for NC(=O)c1cc(-c2ccccc2)nc(Oc2ccccc2)n1 ?
ALDH1A1 inh: -11.4%; PNC assembly inh: -116.6*; HPGD inh: -19.9%

What do the screens show for `O=C(Nc1nc(-c2ccccn2)cs1)c1ccco1`?
ALDH1A1 inh: 35.5µM*

How did CS(=O)(=O)N1CCN(c2ccc(C(=O)N3CCOCC3)cc2[N+](=O)[O-])CC1 do in these assays?
ALDH1A1 inh: 11.2%

What do the screens show for `O=C1C=CC(=O)N1CCCCCCN1C(=O)C=CC1=O`?
ALDH1A1 inh: 0.224µM*; PNC assembly inh: inconclusive; HPGD inh: 2.24µM*

How did Cc1ccc(NC(=O)CSCC#N)cc1Cl do in these assays?
ALDH1A1 inh: inconclusive; PNC assembly inh: inconclusive; HPGD inh: -25.6%

How did FC(F)(F)c1nc2ccccc2nc1N/N=C/c1c(Cl)cccc1Cl do in these assays?
ALDH1A1 inh: -6.5%; PNC assembly inh: 13.3; HPGD inh: -14.4%

How did O=C(Nc1ccc(Cl)cc1C(=O)NCC1CCCO1)c1ccc(Cl)cc1Cl (stereo unspecified) do in these assays?
ALDH1A1 inh: 2.6%; PNC assembly inh: -18.2; HPGD inh: -1.0%

How did Cc1ccc(CNC(=O)COC(=O)c2ccc(Br)cc2)cc1 do in these assays?
ALDH1A1 inh: 11.3%; PNC assembly inh: 52.5; HPGD inh: -10.6%

How did COC(=O)CSc1nnc(C)n1-c1ccc(C)cc1 do in these assays?
ALDH1A1 inh: 12.0%; PNC assembly inh: -18.7; HPGD inh: 6.3%

Results for COc1ccc(NC(=O)Cc2cccs2)c(OC)c1 ?
ALDH1A1 inh: 5.8%; PNC assembly inh: inconclusive; HPGD inh: -22.7%

How did O=S(=O)(/N=C(/c1ccc(F)cc1)N1CCCCC1)c1ccc(Cl)cc1 do in these assays?
ALDH1A1 inh: inconclusive; PNC assembly inh: -12.6

Results for O=C(OCC(=O)N1CCN(c2ccccc2)CC1)c1ccco1 ?
ALDH1A1 inh: 2.24µM*; PNC assembly inh: 45.4; HPGD inh: -14.1%

Results for O=C(Cn1nnc(-c2ccccc2F)n1)Nc1ccc2c(c1)OCO2 ?
ALDH1A1 inh: 11.0%; PNC assembly inh: 7.0; HPGD inh: -12.9%
